These results are taken from PubChem BioAssay (Tox21).

The source made the active and inactive calls. Unless noted, calls come from the whole dose curve.

The test system of assay [1] is thyroid hormone receptor (rat, GH3 cells). Kind of assay: qHTS assay to identify small molecule agonists of the thyroid receptor (TR) signaling pathway (AID 743066).
Assay [2] concerns the target Estrogen receptor (Homo sapiens) (UniProt P03372). Nature of the assay: qHTS assay to identify small molecule antagonists of the estrogen receptor alpha (ER-alpha) signaling pathway (AID 743069; active = well fitted curve in the direction sought with a large enough effect in the signal ratio in the repeat runs, not every such curve was filed as active; inconclusive = weak or mixed curves, or effect the other way; inactive = no such curve, though single readings can be large or run the other way; the % refers to the signal ratio). The method, boiled down:
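ER-alpha-UAS-bla GripTite HEK293 line; 2% charcoal-stripped FBS overnight; plated, 4 hr 37C/5% CO2; cpd in DMSO + 17beta-estradiol, 18 hr 37C; LiveBLAzer B/G FRET substrate 2 hr RT; fluorescence intensity.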

A short description of assay [3]: qHTS assay to identify small molecule antagonists of the estrogen receptor alpha (ER-alpha) signaling pathway - cell viability counter screen (AID 743074).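 Note: HEK293 cells carrying ER-alpha-UAS-bla reporter stimulated with 17beta-estradiol; nearly all actives have a fitted effect of over 45% in size.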
For assay [4], the target named is Estrogen receptor (Homo sapiens) (UniProt P03372). Nature of the assay: qHTS assay to identify small molecule agonists of the estrogen receptor alpha (ER-alpha) signaling pathway using the BG1 cell line (AID 743079; active = well fitted curve in the direction sought with a large enough effect in the repeat runs; inconclusive = weak or mixed curves; inactive = no such curve, though single readings can be large; an effect the other way counts as inactive or inconclusive; note: nearly all actives have a fitted effect of over 20% in size; note: potency is the fitted concentration of half-maximal effect).
Sequence of Estrogen receptor (Homo sapiens) (P03372 whole entry, looked up): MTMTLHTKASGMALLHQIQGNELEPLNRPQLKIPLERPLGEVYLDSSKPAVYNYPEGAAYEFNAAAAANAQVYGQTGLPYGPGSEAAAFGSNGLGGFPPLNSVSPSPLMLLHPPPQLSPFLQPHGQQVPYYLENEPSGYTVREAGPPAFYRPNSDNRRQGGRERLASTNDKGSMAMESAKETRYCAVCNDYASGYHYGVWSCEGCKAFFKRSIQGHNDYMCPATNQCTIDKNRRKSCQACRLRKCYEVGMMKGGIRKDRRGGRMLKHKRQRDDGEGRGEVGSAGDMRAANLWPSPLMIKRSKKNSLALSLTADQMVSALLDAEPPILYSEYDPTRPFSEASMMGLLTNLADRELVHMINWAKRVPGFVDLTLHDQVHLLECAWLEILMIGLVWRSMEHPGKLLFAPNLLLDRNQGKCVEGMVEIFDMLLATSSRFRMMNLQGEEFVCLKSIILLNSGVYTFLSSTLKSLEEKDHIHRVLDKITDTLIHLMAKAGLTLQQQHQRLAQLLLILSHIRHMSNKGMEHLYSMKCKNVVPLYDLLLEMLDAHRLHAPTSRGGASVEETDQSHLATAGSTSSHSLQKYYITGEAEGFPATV
Assay [5] is described as follows: qHTS assay to identify small molecule antagonists of the estrogen receptor alpha (ER-alpha) signaling pathway using the BG1 cell line (AID 743080). Note: nearly all actives have a fitted effect of over 25% in size. Note: potency is the fitted concentration of half-maximal effect. The method, boiled down: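 Antagonist mode: compounds in DMSO were pinned onto BG1-Luc-4E2 cells alongside 17beta-estradiol agonist, incubated 21.5 h, and ERE-driven luciferase measured with ONE-Glo. Cytotoxicity was multiplexed using CellTiter-Fluor fluorescence.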

Assay [6] is described as follows: qHTS assay to identify small molecule antagonists of the estrogen receptor alpha (ER-alpha) signaling pathway using the BG1 cell line - cell viability counter screen (AID 743081; active = well fitted curve in the direction sought with a large enough effect in the repeat runs; inconclusive = weak or mixed curves; inactive = no such curve, though single readings can be large; an effect the other way counts as inactive or inconclusive;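 note: compound given together with 17beta-estradiol as the ER stimulus; series mostly up to about 70 µM; nearly all actives have a fitted effect of over 45% in size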).
Another assay concerns the target Aromatase (Homo sapiens) (UniProt P11511). Kind of assay: qHTS assay to identify aromatase inhibitors (AID 743083; active = well fitted curve in the direction sought with a large enough effect in the repeat runs; inconclusive = weak or mixed curves; inactive = no such curve, though single readings can be large; an effect the other way counts as inactive or inconclusive; note: nearly all actives have a fitted effect of over 55% in size; note: potency is the fitted concentration of half-maximal effect).
Assay [7] addresses Estrogen receptor (Homo sapiens) (UniProt P03372). Kind of assay: qHTS assay to identify small molecule agonists of the estrogen receptor alpha (ER-alpha) signaling pathway (AID 743075).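 Note: HEK293 GripTite cells with ER-alpha and UAS-driven beta-lactamase reporter.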 Note: potency is the fitted concentration of half-maximal effect.
Assay [8] is described as follows: qHTS assay to identify small molecule antagonists of the thyroid receptor (TR) signaling pathway (AID 743065; active = well fitted curve in the direction sought with a large enough effect in the repeat runs; inconclusive = weak or mixed curves; inactive = no such curve, though single readings can be large; an effect the other way counts as inactive or inconclusive; note: nearly all actives have a fitted effect of over 55% in size; note: potency is the fitted concentration of half-maximal effect). The method, boiled down: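 Antagonism measured as loss of luciferase signal in GH3 cells stably carrying a TRE-luciferase reporter, co-treated with compound and T3 (1 nM final) for 23.5 h at 37 C. Viability was read in the same well by CellTiter-Fluor.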

Sequence of Aromatase (Homo sapiens) (P11511 whole entry, looked up): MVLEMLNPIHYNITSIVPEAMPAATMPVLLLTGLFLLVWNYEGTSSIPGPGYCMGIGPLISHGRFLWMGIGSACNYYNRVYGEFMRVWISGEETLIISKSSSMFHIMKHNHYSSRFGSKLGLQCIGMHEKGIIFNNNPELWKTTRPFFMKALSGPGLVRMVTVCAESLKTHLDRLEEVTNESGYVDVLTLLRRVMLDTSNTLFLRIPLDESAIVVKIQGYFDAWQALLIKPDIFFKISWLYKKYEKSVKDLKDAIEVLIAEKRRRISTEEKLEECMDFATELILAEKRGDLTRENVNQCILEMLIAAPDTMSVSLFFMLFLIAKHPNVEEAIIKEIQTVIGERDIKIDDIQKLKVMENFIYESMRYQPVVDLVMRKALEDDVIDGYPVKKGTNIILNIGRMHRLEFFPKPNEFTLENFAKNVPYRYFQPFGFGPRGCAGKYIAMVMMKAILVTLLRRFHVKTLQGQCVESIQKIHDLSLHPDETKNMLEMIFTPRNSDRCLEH

Take `COc1ccc2[nH]c(S(=O)Cc3ncc(C)c(OC)c3C)nc2n1` (centres undefined): the Potency entry (in [1]; in assay [2]; in assay [4]; in [5]; in assay [6]; with Aromatase (Homo sapiens)) was “inactive” throughout. For the same molecule, the call in assay [3] was inactive.
For the molecule `O=C(Cl)c1c(Cl)cccc1Cl`, the Potency entry in [1], in assay [2], in [7], in assay [4], in assay [5] and in [6] was “inactive” each time. Further, the Potency entry with Aromatase (Homo sapiens) is “inactive”. In addition, the call in [3] was inactive.
For the molecule `CC(C)CC=O`, the Potency result in [1], in assay [2], in assay [7], in assay [4], in assay [5] and in [6] was “inactive” throughout. Besides, in the assay with Aromatase (Homo sapiens), the Potency entry was “inactive”. In assay [3], the outcome was inactive.
Consider `CCCCCCCC/C=C\CCCCCCCC(N)=O`, for which the Potency entry (in [8]; in assay [1]; in [6]; with Aromatase (Homo sapiens)) was “inactive” throughout. Further, the molecule was classed as inactive in [3].
As to `O=C(O)/C=C/c1cnc[nH]1`, the Potency result (in [1]; in [6]; in the assay with Aromatase (Homo sapiens)) was “inactive” each time. In [3], the outcome was inactive.
Take `Oc1ccc(O)c2c(O)cccc12`: the Potency result in [1], in [2], in [7], in assay [4], in assay [5] and in [6] was “inactive” in each case. For the same molecule, the Potency result with Aromatase (Homo sapiens) is “inactive”. Moreover, the outcome in assay [3] was inactive.
In the case of `CC(C)NCC(O)c1cc(O)cc(O)c1` (centres undefined), in assay [3], the molecule was called inactive. In addition, the Potency result (in [5]; in [6]; with Aromatase (Homo sapiens)) was “inactive” in each case.
For `CN1CCC(OC(c2ccccc2)c2ccccc2)CC1`, the Potency result (in assay [1]; in [2]; in assay [7]; in assay [5]; in assay [6]; with Aromatase (Homo sapiens)) was “inactive” each time. Further, the molecule was classed as inactive in assay [3].
Consider `O=C(CC(=O)c1ccccc1)c1ccccc1`, for which the Potency entry (in assay [8]; in assay [1]; in assay [6]; in the assay with Aromatase (Homo sapiens)) was “inactive” throughout. Also, in assay [3], the molecule was classed as inactive.
Consider `O=S(=O)(O)c1ccc(O)c2ncccc12`, for which the Potency result (in assay [1]; in [2]; in assay [7]; in assay [4]; in [5]; in the assay with Aromatase (Homo sapiens)) was “inactive” throughout. In addition, the outcome in [3] was inactive.
Turning to `CCCCC(CC)COCCCN` (centres undefined), the Potency result (in assay [1]; in assay [2]; in assay [7]; in [5]; in [6]; with Aromatase (Homo sapiens)) was “inactive” each time. The molecule was called inactive in assay [3].
As to `CCN(CC)C(C)CN1c2ccccc2Sc2ccccc21` (centres undefined), the Potency result (in [2]; in assay [7]; in assay [4]; in assay [5]; in assay [6]; in the assay with Aromatase (Homo sapiens)) was “inactive” in each case. Moreover, in assay [3], the call was inactive.
In the case of `C=CC(C)(CCC=C(C)C)OC(=O)c1ccccc1` (centres undefined), the Potency entry in assay [1] and in [6] was “inactive” each time. Further, the result in [3] was inactive.
As to `CN(C)CC[C@@H](c1ccc(Br)cc1)c1ccccn1`, the Potency result in [2], in assay [7], in assay [4], in assay [5] and in assay [6] was “inactive” in each case. In addition, in assay [3], the molecule was classed as inactive.
In the case of `CCOc1ccc2[nH]cc(C(=O)NCc3ccccc3)c(=O)c2n1`, the Potency entry in assay [1], in assay [2], in assay [7] and in assay [6] was “inactive” each time. Further, the result in assay [3] was inactive. In addition, in the assay with Aromatase (Homo sapiens), the Potency is 61.1 µM (active).
Take `Oc1ccc(Sc2ccc(O)cc2)cc1`: the Potency result (in assay [1]; in assay [5]; in [6]; in the assay with Aromatase (Homo sapiens)) was “inactive” each time. Besides, in assay [3], the molecule was classed as inactive. The values for the Potency in assay [7] and in assay [4] were 18.2 µM [inconclusive] (active) and 0.51 µM (active), respectively.
Regarding `Cc1cc(CC(=O)O)c(C)n1-c1ccc(Cl)cc1`, the Potency result (in [1]; in [6]; with Aromatase (Homo sapiens)) was “inactive” each time. Moreover, in assay [3], the call was inactive.
Regarding `COc1ccc(C(C)=O)cc1`, the Potency result (in assay [1]; in assay [7]; in [5]; in assay [6]; in the assay with Aromatase (Homo sapiens)) was “inactive” in each case. In assay [4], the Potency was 44.6 µM (active).
Turning to `CC(C)(C)c1ccc(S)cc1`, the Potency result (in assay [8]; in assay [1]; in assay [7]; in assay [6]; with Aromatase (Homo sapiens)) was “inactive” in each case. Also, in assay [3], the call was inactive.
Regarding `O=C1[C@H](CC[C@H](O)c2ccc(F)cc2)[C@@H](c2ccc(O)cc2)N1c1ccc(F)cc1`, the Potency result in assay [1], in assay [2], in assay [7], in assay [4], in assay [5] and in assay [6] was “inactive” throughout. Besides, the Potency entry with Aromatase (Homo sapiens) is “inactive”. In [3], the outcome was inactive.
For `CC(=O)c1c(C)c([N+](=O)[O-])c(C(C)(C)C)c([N+](=O)[O-])c1C`, the Potency entry (in [1]; in assay [6]; in the assay with Aromatase (Homo sapiens)) was “inactive” each time. Further, the call in assay [3] was inactive.
Consider `CC(=O)O[C@H]1C[C@@H]2CC[C@@H]3[C@H](CC[C@@]4(C)[C@H]3C[C@H]([N+]3(C)CCCCC3)[C@@H]4OC(C)=O)[C@@]2(C)C[C@@H]1N1CCCCC1`, for which the Potency entry (in assay [2]; in assay [7]; in [5]; in assay [6]; with Aromatase (Homo sapiens)) was “inactive” throughout. Besides, the result in [3] was inactive. Also, the Potency in assay [4] was 33.5 µM (active).
On to `CC(C)(C)c1cc(CO)cc(C(C)(C)C)c1O`, for which the results for the Potency in assay [8] and in [5] were 62.3 µM (active) and 69.9 µM (active), respectively. In addition, the Potency entry in [1], in [7] and in assay [6] was “inactive” throughout.
For `O=[N+]([O-])c1cc[n+]([O-])cc1`, the Potency result in [1], in assay [7] and in [6] was “inactive” each time. Besides, the result in [3] was inactive.
In the case of `CCC(C)N(C)C(=O)c1cc2ccccc2c(-c2ccccc2Cl)n1` (centres undefined), the Potency in assay [8] was 35.2 µM (active). Further, the Potency entry in [1], in assay [7], in assay [4], in [5] and in assay [6] was “inactive” throughout. For the same molecule, the molecule was classed as inactive in [3].
Regarding `CC(=O)OC/C=C/c1ccccc1`, the Potency entry (in [8]; in [1]; in assay [6]; with Aromatase (Homo sapiens)) was “inactive” each time. Also, the molecule was classed as inactive in [3].
As for `CC(C)c1ccc2c(C(C)C)cc(C(C)C)c(S(=O)(=O)O)c2c1`, the Potency entry in [1], in assay [2], in assay [7], in assay [4], in [5] and in [6] was “inactive” throughout. Further, the Potency result in the assay with Aromatase (Homo sapiens) was “inactive”. Moreover, in [3], the call was inactive.
Turning to `N#Cc1cc2ccccc2c2ccccc12`, the Potency entry in [8], in assay [1], in assay [7], in [4], in assay [5] and in assay [6] was “inactive” each time. In the assay with Aromatase (Homo sapiens), the Potency entry is “inactive”. The call in assay [3] was inactive.
In the case of `CNCC[C@@H](Oc1ccccc1C)c1ccccc1`, in assay [8], the Potency was 23.7 µM (active). In addition, the Potency entry (in assay [2]; in assay [7]; in assay [4]; in [5]; in assay [6]; with Aromatase (Homo sapiens)) was “inactive” each time. In assay [3], the molecule was called inactive.
